Activity calls are given as the source filed them. Rule for the calls: active = hit-call score of the fitted dose curve at least 0.9, where 1 is the maximum; inconclusive = response in the unintended direction; inactive = score below 0.9.
Molecular target: Estrogen receptor (Homo sapiens) (UniProt P03372)
Assay: OT_ERa_GFPERaERE_0120: Odyssey Thera (OT) 2-hour HeLa Transcription Induction Assay for Estrogen Receptor (AID 2283382)
In short: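 Cells (human cervical HeLa) receive compound, incubate 2 hours, then are imaged for fluorescent reporter induction. Images are quantified by high content analysis, and activity is fitted as gain of signal against DMSO.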

Sequence of Estrogen receptor (Homo sapiens) (P03372 whole entry, looked up): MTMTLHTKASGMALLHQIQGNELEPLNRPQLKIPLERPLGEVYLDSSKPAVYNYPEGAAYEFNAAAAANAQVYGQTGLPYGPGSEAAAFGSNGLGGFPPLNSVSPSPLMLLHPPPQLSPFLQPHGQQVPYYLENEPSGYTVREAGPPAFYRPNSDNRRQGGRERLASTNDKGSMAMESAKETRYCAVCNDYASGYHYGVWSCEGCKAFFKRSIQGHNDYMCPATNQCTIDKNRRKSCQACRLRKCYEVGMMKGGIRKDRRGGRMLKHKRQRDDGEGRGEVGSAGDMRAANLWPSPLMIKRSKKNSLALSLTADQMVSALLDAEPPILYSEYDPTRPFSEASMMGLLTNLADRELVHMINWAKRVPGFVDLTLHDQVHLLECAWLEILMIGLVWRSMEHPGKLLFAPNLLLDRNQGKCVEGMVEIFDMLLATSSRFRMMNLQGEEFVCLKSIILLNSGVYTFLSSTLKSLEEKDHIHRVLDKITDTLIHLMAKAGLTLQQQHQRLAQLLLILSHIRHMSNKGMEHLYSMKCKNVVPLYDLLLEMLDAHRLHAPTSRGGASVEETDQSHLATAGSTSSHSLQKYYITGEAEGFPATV

SMILES	outcome
COCc1nnc(-c2ccc[n+]([O-])c2)n1-c1c(Cl)c(Cl)cc2[nH]c(=O)c(=O)[nH]c12	inactive
O=C(O)[C@H](O)[C@@H](O)C(=O)O	inactive
CCCCCCCCCCCCCCO	inactive
CCc1cccc(CC)c1N	inactive
NC(=O)NN=Cc1ccc([N+](=O)[O-])o1	inactive
CCCCCOC(C)=O	inactive
O=c1[nH]cnc2c1ncn2[C@H]1CC[C@@H](CO)O1	inactive
OCC(CO)(CO)CO	inactive
C[C@@H](Oc1ccc(CNC(=O)c2cccnc2Oc2ccc3c(c2)OCO3)c(F)c1)C(=O)O	inactive
NC(N)=O	inactive
c1ccc2ncccc2c1	inactive
CC(C)CC(C)O (stereo unspecified)	inactive
OC(Cn1cncn1)(Cn1cncn1)c1ccc(F)cc1F	inactive
CC(=O)c1ccccc1	inactive
O=C(O)CO	inactive
O=C(O)c1cccc(C(=O)O)c1	inactive
Cc1ncc([C@@H](CCCCCCc2ccc3c(n2)NCCC3)CC(=O)O)cn1	inactive
C=CN1CCCC1=O	inactive
CCCCOC(=O)c1ccccc1	inactive
CC1(C)C(=O)N(Cl)C(=O)N1Cl	inactive
CCCCCCOC(=O)CC(CC(=O)OCCCCCC)(OC(=O)CCC)C(=O)OCCCCCC	inactive
CCCCCCCC1CCC(=O)O1 (stereo unspecified)	inactive
Cn1c(=O)c2[nH]cnc2n(C)c1=O	inactive
OC[C@H]1O[C@@](CO)(O[C@H]2O[C@H](CO)[C@@H](O)[C@H](O)[C@H]2O)[C@@H](O)[C@@H]1O	inactive
CCCc1ccccc1	inactive
NNC(=O)c1ccncc1	inactive

Reference: PubChem BioAssay (EPA / NIEHS)
